Compound activity from PubChem.
D2 PAM-1 – human D2 receptor positive allosteric modulation. P14416. DiscoveRx D2 beta-arrestin cells, luminescence, 90 min; 100% = 57 uM dopamine signal. potentiation, % (no concentration beside the values). 360,000 tested, 0.23% active; in the data active = potentiation above about 50%; inconclusive = mostly about 30% to 49%
Target sequence (P14416 whole entry, looked up): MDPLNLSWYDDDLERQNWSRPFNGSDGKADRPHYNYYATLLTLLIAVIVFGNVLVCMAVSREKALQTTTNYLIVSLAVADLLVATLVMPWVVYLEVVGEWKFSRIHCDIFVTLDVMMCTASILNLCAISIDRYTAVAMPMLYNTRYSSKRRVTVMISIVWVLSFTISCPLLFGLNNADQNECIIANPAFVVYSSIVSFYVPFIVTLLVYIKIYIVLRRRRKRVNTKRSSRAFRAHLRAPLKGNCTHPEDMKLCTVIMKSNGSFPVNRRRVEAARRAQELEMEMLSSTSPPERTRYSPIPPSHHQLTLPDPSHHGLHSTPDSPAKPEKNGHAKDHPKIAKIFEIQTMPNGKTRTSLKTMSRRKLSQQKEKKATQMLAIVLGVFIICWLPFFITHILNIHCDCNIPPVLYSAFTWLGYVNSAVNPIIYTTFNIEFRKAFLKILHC
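PathHunter D2 cells, attached overnight at 37 deg C, received compound in DMSO plus dopamine at EC20 (50 nM final) for 90 min at 37 deg C. Beta-arrestin recruitment was read as luminescence after 1 h with detection reagent at ambient temperature.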
D2 ag-1 – D2 dopamine receptor (human) agonism; P14416; HEK293 T-REx D2 cells, calcium flux agonist mode; activation, % at 2 µM; 340,000 tested, 0.53% active;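 active = activation over 3 SD above normal in the single-dose calcium agonist read, cut at about 30% in these data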; note: 0% is about no effect
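Agonism scored from kinetic calcium signal (1 read/sec, 180 s) following compound pin transfer, after a 10 s baseline. Cells: HEK293 Trex line expressing inducible D2 receptor coupled to calcium, dye-loaded after overnight culture at 30 C.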
Anesthetic bind – binds horse apoferritin like a general anesthetic | AID 485281 | Potency, µM (titrated, usually from 77.5 µM), for inactives: at the highest dose activity change, negative = displacement, most hits filed as inhibitors | apoferritin/1-aminoanthracene competitive binding, fluorescence | 350,000 tested, 0.074% active; active = well fitted inhibition curve with a large enough effect; inconclusive = small, poorly fitted or top-dose-only effect; inactive = no such curve, though single readings can be large or run the other way; note: potency is the fitted concentration of half-maximal effect; % is set by controls: 0 for no effect and ±100 for the full control effect; nearly all actives have a fitted effect of over 20% in size
Target sequence (P02791 2-175 limits assumed): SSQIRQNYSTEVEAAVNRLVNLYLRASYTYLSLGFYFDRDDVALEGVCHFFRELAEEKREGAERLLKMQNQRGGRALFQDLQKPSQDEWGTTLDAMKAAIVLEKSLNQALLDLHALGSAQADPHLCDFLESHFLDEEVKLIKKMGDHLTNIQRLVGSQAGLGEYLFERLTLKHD
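In PBS, apoferritin at 10 uM is loaded with 1-AMA from a 50% saturated solution. After 10 min of compound exposure at ambient temperature, reduced 535 nm fluorescence indicates probe displacement.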
D2 PAM-2 – positive allosteric modulators of human D2 dopamine receptor; potentiation, % at 10 µM; HEK293 T-REx D2, calcium flux, EC20 dopamine potentiation; P14416; 340,000 tested, 0.34% active; AID 485347;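 active = potentiation over 3 SD above the plate norm, cut at about 30% in these data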; note: 0% is about no effect
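Calcium flux readout, no-wash dye, 1 read/s. Inducible HEK293 Trex D2 line, overnight 30 C. Compound alone 180 s (agonist flags), then EC20 dopamine, another 180 s to score potentiation.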
D2 ag-2 – activates the human D2 dopamine receptor. 360,000 tested, 0.084% active. DiscoveRx PathHunter D2 beta-arrestin, luminescence, 90 min; 100% = 57 uM dopamine signal. activation, % (test concentration not listed). AID 624465; in the data active = activation above about 40%; inconclusive = between about 15% and that limit
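Agonist mode: compounds alone added to overnight-plated D2 PathHunter cells for 90 min at 37 C, with 57 uM final dopamine (EC100) defining full response. Beta-arrestin recruitment detected by chemiluminescent reagent, read after 1 h at ambient temperature.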
D2 antag – D2 dopamine receptor (human) antagonism | HEK293 TREx D2 cells, calcium flux, dopamine EC80 | inhibition, % at 10 µM | 340,000 tested, 2% active | AID 485344; in the data active = inhibition above about 30%; inactive = below that, where a call was filed; note: 0% is about no effect
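Dopamine at EC80 is the agonist stimulus; test compounds precede it by 180 s. Calcium flux read kinetically in a force-coupled, inducible HEK293 T-REx D2 cell line.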
* marks the source's active call; other numbers are inactive results. Shown are actives, neighbours in structure and some others; about 2.5% of the full set was active somewhere.

O=C(CSc1nnc2scc(-c3ccccc3)n12)c1ccc2c(c1)OCCO2 was read as D2 PAM-1 3, D2 ag-1 -1, Anesthetic bind -6%, D2 PAM-2 -8, D2 ag-2 0 and D2 antag 31*.
For CCCCCOP(=O)(OCCCCC)C1(NS(=O)(=O)c2ccccc2)C=CC(=O)c2ccccc21 (configuration not stated) the results were D2 PAM-1 90*, D2 ag-1 -1, Anesthetic bind inconclusive, D2 PAM-2 5, D2 ag-2 inconclusive and D2 antag -6.
`COc1ccc(C)cc1NC(=O)CSc1nc2ccccc2nc1N1CC(C)OC(C)C1` (configuration not stated) gave D2 PAM-1 -2, D2 ag-1 0, Anesthetic bind -11%, D2 PAM-2 -1, D2 ag-2 -1 and D2 antag 38*.
For Cc1ccc(C(C(=O)NC2CCCC2)N(C(=O)Cc2cccs2)c2ccc3c(c2)OCCO3)cc1 (configuration not stated) the results were D2 PAM-1 -7, D2 ag-1 2, Anesthetic bind -9%, D2 PAM-2 -8, D2 ag-2 -5 and D2 antag 48*.
For COc1ccc(/C=C/C(=O)Nc2cccc(F)c2)cc1S(=O)(=O)N1CCOCC1 the results were D2 PAM-1 -1, D2 ag-1 2, Anesthetic bind -13%, D2 PAM-2 6, D2 ag-2 0 and D2 antag 56*.
`Cc1cc(NCCOCCO)n2ncc(-c3ccc(Cl)cc3)c2n1` gave D2 PAM-1 5, D2 ag-1 4, Anesthetic bind -2%, D2 PAM-2 5, D2 ag-2 -2 and D2 antag -2.
For CN1c2ccccc2C(C)(C)C12C=Nc1c(ccc3ccccc13)O2 (configuration not stated) the results were D2 PAM-1 87*, D2 ag-1 0, Anesthetic bind 3%, D2 PAM-2 1, D2 ag-2 inconclusive and D2 antag 34*.
For O=C(N1CCN(c2ccccc2)CC1)C(F)(F)C(F)F the results were D2 PAM-1 -18, D2 ag-1 21, Anesthetic bind -6%, D2 PAM-2 -10, D2 ag-2 5 and D2 antag 6.
Screening COc1ccc(-n2nnnc2SCC(=O)c2ccc3c(c2)OCCO3)cc1 returned D2 PAM-1 -4, D2 ag-1 0, Anesthetic bind -2%, D2 PAM-2 34*, D2 ag-2 -4 and D2 antag -4.
Screening O=C(c1ccsc1)N1CCCC(N2CCN(c3ccccc3F)CC2)C1 (configuration not stated) returned D2 PAM-1 -31, D2 ag-1 12, Anesthetic bind -4%, D2 PAM-2 -11, D2 ag-2 1 and D2 antag 0.
`CCc1nc(SCC(=O)Nc2cc(C)ccc2OC)c2c(C)c(C)sc2n1` gave D2 PAM-1 0, D2 ag-1 0, Anesthetic bind -12%, D2 PAM-2 5, D2 ag-2 1 and D2 antag 44*.
Screening CCCCCCCCCCCCCCCC[n+]1cccc(C(=O)N(CC)CC)c1 returned D2 PAM-1 -15, D2 ag-1 -1, Anesthetic bind 16µM*, D2 PAM-2 17, D2 ag-2 -6 and D2 antag 8.
`NCc1cccc(CNc2ccc([N+](=O)[O-])cc2C(N)=O)c1` gave D2 PAM-1 -8, D2 ag-1 1, D2 PAM-2 -24, D2 ag-2 6 and D2 antag 5.
`CCN(CC)S(=O)(=O)c1ccc(NC=C(C#N)C#N)cc1` gave D2 PAM-1 -2, D2 ag-1 0, Anesthetic bind 5%, D2 PAM-2 -2, D2 ag-2 3 and D2 antag 74*.
Screening Cc1cccc(NC(=O)Cn2nc3c4ccccc4n(Cc4ccccc4)cc-3c2=O)c1 returned D2 ag-1 0, Anesthetic bind -8% and D2 PAM-2 1.
For Cc1ccc(S(=O)(=O)NCCSc2nncn2C)cc1 the results were D2 PAM-1 -4, D2 ag-1 0, Anesthetic bind 3%, D2 PAM-2 35*, D2 ag-2 1 and D2 antag -16.
Screening O=S(=O)(c1ccccc1)N1CCN(CC2CC3C=CC2C3)CC1 (configuration not stated) returned D2 PAM-1 -9, D2 ag-1 -1, Anesthetic bind -18%, D2 PAM-2 -2, D2 ag-2 -4 and D2 antag 0.
`CCOC(=O)c1cc(S(=O)(=O)NC2CCC(C)CC2)cn1C` (configuration not stated) gave D2 PAM-1 1, D2 ag-1 0, Anesthetic bind 4%, D2 PAM-2 99*, D2 ag-2 3 and D2 antag -10.
`O=C1c2cccnc2C(=O)N1C1CCCCC1` gave D2 PAM-1 -5, Anesthetic bind inconclusive and D2 ag-2 -1.
Screening CC(C)CC(=O)Nc1cc2c3c(c1)CCN3C(=O)CC2 returned D2 PAM-1 -8, D2 ag-1 1, Anesthetic bind -23%, D2 PAM-2 -3, D2 ag-2 -4 and D2 antag -7.
Screening CCc1cccc(NC(=O)c2ccc(CNc3c(N4CCCC4)c(=O)c3=O)cc2)c1 returned D2 PAM-1 -5, D2 ag-1 -1, Anesthetic bind -5%, D2 PAM-2 -4, D2 ag-2 5 and D2 antag -3.
CCOC(=O)c1sc(NC(=O)CSc2n[nH]c(-c3ccc(Cl)cc3Cl)n2)c(C#N)c1C was read as D2 PAM-1 -3, D2 ag-1 0, Anesthetic bind -8%, D2 PAM-2 31*, D2 ag-2 -1 and D2 antag 6.
CN(C)C(=O)c1cc(C(=O)Cc2ccccc2)c[nH]1 was read as D2 PAM-1 -13, D2 ag-1 1, Anesthetic bind -10%, D2 PAM-2 5, D2 ag-2 -4 and D2 antag 37*.
For CN1CCN(c2ccc(Cl)cc2NC(=O)c2ccc([N+](=O)[O-])cc2)CC1 the results were D2 PAM-1 -4, D2 ag-1 0, Anesthetic bind 4%, D2 PAM-2 -22, D2 ag-2 -1 and D2 antag -2.
